Source: PubChem BioAssay (Broad Institute)
Shown is part of a subset that was picked to be rich in hits.
Tgondii IFNg – T. gondii growth inhibition under IFN-gamma | activity change, negative = inhibition, % (no concentration beside the values) | Toxoplasma gondii growth in IFN-gamma-treated host cells; stronger effect = lower value | actives 3.8% (n = 69,000); in the data active = activity change below about -70%, passing the limit was not always enough;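 note: host cells are HeLa cells infected with Toxoplasma gondii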
* hit, by the source's call; i = inactive; ! = a repeat was not active.

SMILES | Tgondii IFNg
Cc1c(S(=O)(=O)N2CCNC(C(=O)O)C2)sc2ccc(Cl)cc12 (stereo unspecified) | 8
CCC(=O)Nc1ccc(S(=O)(=O)N2CCC3(CC2)Nc2cc(F)ccc2-n2cccc23)cc1 | 17
C[C@@H]1CN([C@@H](C)CO)C(=O)CCCn2nncc2CO[C@H]1CN(C)C(=O)Nc1ccccc1C(F)(F)F | 39
Cc1ccc(CNC(=O)c2nc(Nc3cccc(C)c3)c3ccccc3n2)cc1 | -79*
C[C@@H]1CCCCO[C@@H](CN(C)C(=O)Nc2ccccc2)[C@H](C)CN([C@H](C)CO)C(=O)c2cc(NC(=O)Nc3ccccc3)ccc2O1 | 170
COc1ccc(-c2cccc(-c3noc(C)n3)c2)c(OC)c1OC | -75*
COCCN1CCCC(O)(CN2CCC(Oc3ncccn3)CC2)C1=O (stereo unspecified) | -2
CN1C(=O)c2cc(NS(=O)(=O)c3cccc(F)c3)ccc2OC[C@@H]2O[C@H](CC(=O)NCCN3CCCCC3)CC[C@H]21 | 23
C[C@H](CO)N1C[C@H](C)[C@@H](CN(C)C(=O)Nc2ccccc2)OCCCC[C@H](C)Oc2ccc(NC(=O)Nc3ccccc3)cc2C1=O | 209
Cn1nc2c(c1C(=O)NCc1n[nH]c3c1CCC3)CCCC2 | -47
COc1ccc(Oc2cccc(Cl)c2CNC(=O)CSCC(=O)O)cc1 | 31
COc1cc(OC)nc(N2CCCn3nc(C(=O)N4CCOCC4)cc3C2)n1 | -30
CCCC(NC(=O)c1ccc[n+]([O-])c1)c1ccccc1 (stereo unspecified) | 6
COc1ccc([C@H]2CN(Cc3ccccc3)[C@@H]3CCCN(C(C)=O)[C@H]23)cc1 | -3
COc1ccc(CCN(C)CCc2ccc(OC)c(OC)c2)cc1OC | 5
COc1cc2c(cc1OC)CN(CC(=O)Nc1nc(-c3ccccn3)cs1)CC2 | -5
CCOC(=O)c1ccc(N2CCCCC2)c(NS(=O)(=O)c2ccc(C)cc2)c1 | -100*
CCOc1cc2ncc(C#N)c(Nc3ccc(OCc4ccccn4)c(Cl)c3)c2cc1NC(=O)/C=C/CN(C)C | -81*
Cc1ccc(-c2cc(NC3CCCC3)nc3[nH]ccc23)c(N)n1 | -3
CCOC(=O)C(C)NC(=O)c1nc(-c2ccc(C)cc2)n2c1CCCCC2 (stereo unspecified) | -106*
Cc1ccc(-c2nc(C(=O)N3CCCCCC3)c3n2CCCCC3)cc1 | -80*
COC(=O)c1cc(C)nc2c1c(=O)nc(SCc1nc(-c3cccc(Cl)c3)oc1C)n2C1CC1 | i
CN(CCCc1cnn(C)c1)Cc1cc2ccc(F)cc2[nH]c1=O | -7
Cc1ccc(NC(=O)c2nc(Nc3ccccc3)c3ccccc3n2)cc1 | -6
C=CC(=O)Nc1ccc2ncnc(Nc3cccc(Br)c3)c2c1 | -45
SMILES | Tgondii IFNg
Nc1cc2c(cc1-n1cccc1)OCCO2 | 3
Cc1ccc(C(=O)NCCSCc2ccccc2Cl)cc1 | -21
Cc1nc(-n2cnnc2)ccc1-c1ccnc2c1ccn2C | -97*
CN(Cc1cccc2ncccc12)Cc1cccc2nonc12 | -1
CN(C(=O)CSc1ccc(C(F)(F)F)cn1)c1c2c(nn1C)CCCC2 | -26
COCCN(Cc1cnn(C)c1)C(=O)c1ccc2[nH]c3c(c2c1)CCCC3 | -19
O=C(NC1CCCC1)c1nc(Nc2ccc(F)cc2)c2ccccc2n1 | -62
CC(=O)N1CC[C@@H]2[C@H]1c1cc(-c3ccccc3)ccc1N[C@@H]2CO | 41
CCCc1cc(C(=O)N2CCCC(c3cc4ccccc4cn3)C2)n(C)n1 (stereo unspecified) | -31
CCC(C)NCCOCCOc1ccc(Cl)c2ccccc12 (stereo unspecified) | -94*
COc1ccc(C(=O)N(c2ccc(C(C)C)cc2)C2(C(=O)NCc3ccccc3)CCN(C(C)=O)CC2)cc1 | -96*
CCS(=O)(=O)N1CCC2(CC1)CC(OCC1CCOCC1)CO2 (stereo unspecified) | 10
CC1(C)Cc2nc(-c3ccncc3)ncc2C(NC(=O)C(C)(C)C)C1 (stereo unspecified) | 44
Fc1ccc(Nc2nc(SCc3ccc(Cl)cc3)nc3ccccc23)cc1F | -21
CC(C)(C)c1nc2ccccc2c2nnc(SCc3ccccn3)n12 | -79*
O=C(C1CCCN1)N1CCOCCOCCOCC1 (stereo unspecified) | 11
Cc1cnc(C)c(N2CCN(Cc3c(CO)cnc(C)c3O)CC2)n1 | -4
COCCn1c2c(ccc1=O)CC(NCc1ccc(F)cc1)CC2 (stereo unspecified) | -7
FC(F)(F)c1ccccc1-n1ccnc1 | 18
N#Cc1c(=N)nc2oc3ccc(Cl)cc3c3c(C#N)c(N)[nH]c1c23 | -75*
C=CCn1c(=O)c2cnc(Nc3ccc(N4CCN(C)CC4)cc3)nc2n1-c1cccc(C(C)(C)O)n1 | -71*
O=S(=O)(c1ccc(Cl)cc1)N1CCc2nc(-c3ccccc3)sc2C1 | 19
Cc1cccc(NC(=O)C(=O)NCCc2sc(-c3ccc(Cl)cc3)nc2C)c1C | 274
COc1cccc(Cl)c1-c1cccc(-n2cnnc2)c1 | 0
Cc1ccc(C2c3[nH]c4ccccc4c3CCN2C(=O)c2ccc(Br)cc2)cc1 (stereo unspecified) | 246
SMILES | Tgondii IFNg
O=S(=O)(NCCc1csc(-c2ccc(F)cc2)n1)c1cccs1 | -15
CC(=O)Nc1ccc(C)cc1S(=O)(=O)N1CCC2(CC1)Nc1cc(C)ccc1-n1cccc12 | 1
Oc1[nH]c2ccccc2c1N=Nc1ccccc1 | 195
COc1ccc(CCN(C)CCCOc2ccc(S(=O)(=O)c3c(C(C)C)c4ccccc4n3C)cc2)cc1OC | -73*
CCCNC(=O)N1[C@@H]2c3ccc(-c4ccc(OC)cc4)c(=O)n3C[C@H]1[C@H](CO)[C@H]2C(=O)NC1CCC1 | -4
O=C(NCc1sccc1COc1ccc(Cl)cc1)Nc1cccc(C(F)(F)F)c1 | -55
CC(C)N=c1cc2n(-c3ccc(Cl)cc3)c3ccccc3nc-2cc1Nc1ccc(Cl)cc1 | -71*!
COc1cccc2c(=O)c(C(=O)NCc3cccnc3)c[nH]c12 | -8
Cc1ccccc1NC(=O)CC(=O)N(C)Cc1snnc1C | -9
Cn1nc(-c2ccc(S(N)(=O)=O)s2)cc1C(F)(F)F | 23
CC(=O)Nc1nc(C2CCCN(C(=O)C3CCC3)C2)cs1 (stereo unspecified) | -25
Cc1ccc(CN2CCC3(CCCN(C(=O)Cc4cccnc4)C3)C2)o1 (stereo unspecified) | -1
CC(=O)c1ccc2c(c1)N(CCCN1CCN(CCO)CC1)c1ccccc1S2 | 28
Cc1c(C(=O)Cn2ccnc2)sc2ccc(Cl)cc12 | -18
c1ccc(CNc2nc(NCc3ccccc3)c3ccccc3n2)cc1 | -108*
Cc1nnc(-c2ccc3ccn(CC(=O)Nc4cccnc4)c3c2)o1 | 59
COc1ccccc1CN1C[C@@H]2CN(C)CCO[C@@H]2C1 | 46
CS(=O)(=O)c1cccc(C(=O)Oc2ccccc2)c1 | -32
Cc1cnc(C(=O)N2CCC3(CC2)CN(c2ncccn2)CCO3)cn1 | -61
C=CCOCC1CN(Cc2csc(C)n2)Cc2ccnn2C1 (stereo unspecified) | 15
CC(=O)O[C@@H]1CC2C(C)(C)[C@H](O)CC[C@]2(C)C2CC[C@@]3(C)[C@H](c4ccoc4)OC(=O)C4OC43[C@@]21C (stereo partly specified) | -71*
CCC(C)[C@H]1O[C@]2(C=C[C@@H]1C)C[C@@H]1C[C@@H](C/C=C(\C)[C@@H](OC3C[C@H](OC)C(O[C@H]4C[C@H](OC)[C@@H](NC(C)=O)[C@H](C)O4)[C@H](C)O3)[C@@H](C)/C=C/C=C3\CO[C@@H]4[C@H](O)C(C)=C[C@@H](C(=O)O1)[C@]34O)O2 (stereo partly specified) | 13
